Results on 13 compounds are retold here after PubChem BioAssay (NCATS).

“And” between values parts separate entries of the source, which are not always exact repeats. Equal values may be shown once. Unmarked numbers belong to inactive results. The source made the active and inactive calls. Unless noted, calls follow the shape of the dose curve; as a rule, active = well fitted curve in the direction sought with a large enough effect; inconclusive = small, poorly fitted or top-dose-only effect, or another doubt; inactive = no such curve, though single readings can be large; an effect the other way counts as inactive or inconclusive.

The nature of assay [1]: Cell Viability - LYMP2-004 (AID 966). Also: nearly all actives have a fitted effect of over 65% in size. Also: potency is read from the fitted curve at half-maximal effect. An outline of the steps: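 Viable-cell number estimated from ATP luminescence (CellTiter-Glo) in 2500 human lymphoblastoid cells/well after 24 hr at 37 C with compound. AC50 fitted to the standard Hill equation.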
The nature of assay [2]: Cell Viability - LYMP2-013 (AID 970). Also: nearly all actives have a fitted effect of over 55% in size. Also: potency is read from the fitted curve at half-maximal effect. In short, it runs like this: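 In complete culture medium, human lymphoblastoid cells were dosed for 24 hr at 37 C, with tetraoctylammonium bromide (6.4pM to 92 uM) as positive control. Viability reflects luciferase-based ATP signal; AC50 derived from concentration-response curves.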
The nature of assay [3]: Cell Viability - LYMP2-002 (AID 977).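 Also: compound exposure lasted 24 h at 37 °C.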 Also: potency is read from the fitted curve at half-maximal effect. In short, it runs like this:
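Human lymphoblastoid cells (2500/well) in complete medium were preincubated 5 hr at 37 C, then exposed to compounds for 24 hr at 37 C. Intracellular ATP was read by CellTiter-Glo luminescence; AC50 came from Hill-equation concentration-response fits.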

The nature of assay [4]: Cell Viability - LYMP2-006 (AID 978). Also: nearly all actives have a fitted effect of over 60% in size. Also: potency is read from the fitted curve at half-maximal effect. An outline of the steps: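 Concentration-dependent loss of intracellular ATP in a human lymphoblastoid line after 24 hr treatment at 37 C was measured by CellTiter-Glo luminescence, with AC50 values obtained from standard Hill-equation modelling.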
A short description of assay [5]: Cell Viability - LYMP2-010 (AID 981). Also: nearly all actives have a fitted effect of over 55% in size. Also: potency is read from the fitted curve at half-maximal effect. An outline of the steps: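 This 24 hr viability screen uses LYMP2-010 lymphoblastoid cells, quantifies ATP via luciferase luminescence, and derives AC50 from Hill fits of qHTS concentration-response data.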
Assay [6] in a line: Cell Viability - LYMP2-014 (AID 983). Also: nearly all actives have a fitted effect of over 50% in size. Also: potency is read from the fitted curve at half-maximal effect. An outline of the steps: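 Quantitative HTS in lymphoblastoid cells: 24 hr compound exposure, then CellTiter-Glo ATP luminescence. Positive control was tetraoctylammonium bromide, 6.4pM to 92 uM.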
Assay [7] in a line: Cell Viability - LYMP2-022 (AID 987). Also: nearly all actives have a fitted effect of over 55% in size. Also: potency is read from the fitted curve at half-maximal effect. In short, it runs like this:
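In this qHTS cytotoxicity screen, compound titrations were incubated 24 hr at 37 C with human lymphoblastoid cells in complete medium. Luciferase-based ATP luminescence provided the viability signal.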

The nature of assay [8]: Cell Viability - LYMP2-024 (AID 988). Also: nearly all actives have a fitted effect of over 60% in size. Also: potency is read from the fitted curve at half-maximal effect. An outline of the steps:
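Cells at 2500 per well received compound for 24 hr after a 5 hr settling period. Viability was scored by CellTiter-Glo luminescence, with AC50 from Hill fits.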

The target of assay [9] is Estrogen receptor (Homo sapiens) (UniProt P03372). In words: qHTS assay for small molecule antagonists of estrogen receptor alpha signaling (AID 588513; active = well fitted curve in the direction sought with a large enough effect in the signal ratio, with a control signal flat, not every such curve was filed as active; inconclusive = small, poorly fitted or top-dose-only effect, or effect the other way, or a change in a side signal; inactive = no such curve, though single readings can be large or run the other way; the % refers to the signal ratio; also: potency is read from the fitted curve at half-maximal effect). An outline of the steps:
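Cells were plated at 5000/well and incubated 4 h at 37 C. Compounds were added as 1:2 dilution series, duplicates. 17-beta-estradiol (0.5nM final) was added for 18 h before CCF4 detection.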
In general terms: qHTS replaces the single test concentration by a dilution series.

In assay [10] the target is Peroxisome proliferator-activated receptor delta (Homo sapiens) (UniProt Q03181). Briefly: qHTS assay for small molecule agonists of peroxisome proliferator-activated receptor delta signaling (AID 588534; calls by dose curve;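 also: 0% = DMSO basal wells and 100% = positive control agonist at 10 µM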). In short, it runs like this: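 EC50 and efficacy values derive from Hill fits of a concentration series in a beta-lactamase reporter cell assay. Exposure is 18 hrs at 37 C, with CCF4 fluorescence as the readout.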

The target of assay [11] is Nuclear receptor ROR-gamma (Homo sapiens) (UniProt P51449). Briefly: qHTS assay for small molecule antagonists of the retinoid-related orphan receptor gamma (ROR-gamma) signaling pathway (AID 651802). Also: nearly all actives have a fitted effect of over 60% in size. Also: potency is read from the fitted curve at half-maximal effect. An outline of the steps: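 Doxycycline-induced reporter activity in engineered CHO cells (TET-inducible ROR, RORE-LUC) was measured by luminescence after 16hr compound exposure at 37C.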

Assay [12] has as its target Cytochrome P450 3A4 (Homo sapiens) (UniProt P08684). Briefly: qHTS Assay for Inhibitors and Substrates of Cytochrome P450 3A4 (AID 884). Also: nearly all actives have a fitted effect of over 50% in size. Also: potency is read from the fitted curve at half-maximal effect. An outline of the steps:
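Luminescent readout of luciferin produced by CYP3A4 (20 nM) dealkylation of Luciferin-PPXE, 25 uM (its KM). NADPH-driven reaction ran 60 min at RT after 10 min compound preincubation; data scaled to 57 uM ketoconazole as 100% inhibition.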

Assay [13] can be described thus: MultiTox-Fluor Cytotoxicity Assay - LYMP1-001 - Live Cells (AID 947). Also: potency is read from the fitted curve at half-maximal effect.
A short description of assay [14]: qHTS assay for small molecule disruptors of the mitochondrial membrane potential - 1 hr assay (AID 651754; calls by dose curve; also: nearly all actives have a fitted effect of over 35% in size; also: potency is read from the fitted curve at half-maximal effect). In short, it runs like this: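 In this qHTS format, a 1 hr compound treatment of HepG2 cells precedes Mito-MPS staining, and membrane potential is judged from aggregate (red) against monomer (green) fluorescence intensity.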
The nature of assay [15]: qHTS assay for cell viability of HEK293 cells (AID 743288). Also: nearly all actives have a fitted effect of over 50% in size. Also: potency is read from the fitted curve at half-maximal effect. As to max response: % is scaled to controls: 0 for no effect and ±100 for the full control effect. Conditions: ATP luminescence (CellTiter-Glo), 18 h; max response: hits give low values. An outline of the steps: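 Quantitative high-throughput screen: compounds were pinned onto parental HEK293 cells (2,000 per well) after a minimum 5 h settling at 37 C, incubated 18 h at 37 C, and intracellular ATP measured by luciferase luminescence.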

Assay [16] can be described thus: qHTS assay for small molecule agonists of the antioxidant response element (ARE) signaling pathway measured by Nrf2-dependant transcriptional activity (AID 720636; active = well fitted curve in the direction sought with a large enough effect in the repeat runs; inconclusive = weak or mixed curves; inactive = no such curve, though single readings can be large; an effect the other way counts as inactive or inconclusive; also: potency is read from the fitted curve at half-maximal effect;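 as to activation: HepG2 cells with an ARE-driven luciferase reporter; % of control where 0% means no effect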). In short, it runs like this: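 In HepG2 cells engineered with an Nrf2-responsive luciferase gene, ARE induction was quantified as luminescence after 16 hr compound treatment at 37 C.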
For assay [17], the target named is Vitamin D3 receptor (Homo sapiens) (UniProt P11473). In words: qHTS assay for small molecule agonists of vitamin D receptor signaling (AID 588543; calls by dose curve;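 also: 0% = DMSO basal and 100% = reference agonist control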). An outline of the steps: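 qHTS in agonist mode: compound titrations stimulate a VDR-driven β-lactamase reporter in HEK293T cells over 16 h at 37 °C. Response normalized to 50 nM 1α,25-dihydroxyvitamin D3 = 100%, DMSO = 0%; Hill fitting gives EC50 and maximal response.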

The nature of assay [18]: qHTS assay for small molecule activators of the p53 signaling pathway (AID 651743; active = well fitted activation curve with a large enough effect in the signal ratio, not every such curve was filed as active; inconclusive = small, poorly fitted or top-dose-only effect, or a change in a side signal; the % refers to the signal ratio; also: % of control where 0% means no effect). Conditions: HCT-116 p53RE-bla, beta-lactamase FRET ratio, 16 h; activation: hits give high values. In short, it runs like this: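 A beta-lactamase reporter under p53 response element control, stably carried by HCT-116 cells, reported pathway activation. Test compounds were applied for 16 hours at 37 C, and fluorescence was measured 2 hours after adding the B/G FRET substrate.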

Assay [19] in a line: Cellular Toxicity (caspase-3) H-4-II-E (AID 663).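 Also: cells exposed to compound for 16 hr before readout.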 The settings on record: H-4-II-E rat hepatoma, scaled: DMSO 0%, 100 µM tamoxifen 100%; at 92.2 µM (top of the series). In short, it runs like this:
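Caspase 3/7 activation measured by luminescent aminoluciferin substrate cleavage after 16 hr compound treatment of H-4-II-E cells in complete medium. Increase normalized between DMSO (basal) and 100 uM tamoxifen (100%); Hill-equation AC50 from concentration-response.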

A short description of assay [20]: MultiTox-Fluor Cytotoxicity Assay - LYMP1-002 - Dead Cells (AID 960). Also: nearly all actives have a fitted effect of over 60% in size. Also: potency is read from the fitted curve at half-maximal effect. An outline of the steps: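 Concentration-dependent increases in membrane-leaked protease activity are quantified in LYMP1-002 cells after 16 hr treatment; values are normalized against DMSO and tetraoctylammonium bromide (15 uM) controls and AC50 derived by Hill modeling.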

Peroxisome proliferator-activated receptor delta (Homo sapiens), sequence (Q03181 whole entry, looked up): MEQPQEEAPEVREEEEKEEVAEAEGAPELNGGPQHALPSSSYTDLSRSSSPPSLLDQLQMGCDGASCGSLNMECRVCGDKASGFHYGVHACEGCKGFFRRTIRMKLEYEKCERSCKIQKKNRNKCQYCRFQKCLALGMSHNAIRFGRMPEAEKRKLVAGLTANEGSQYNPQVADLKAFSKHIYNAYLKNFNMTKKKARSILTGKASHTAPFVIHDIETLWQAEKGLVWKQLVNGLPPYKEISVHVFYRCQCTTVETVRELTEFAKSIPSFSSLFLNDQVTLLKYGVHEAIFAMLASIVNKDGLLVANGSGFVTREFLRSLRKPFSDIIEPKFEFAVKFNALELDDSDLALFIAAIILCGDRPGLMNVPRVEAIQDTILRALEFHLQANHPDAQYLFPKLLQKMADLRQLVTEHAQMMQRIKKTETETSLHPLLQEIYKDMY
Nuclear receptor ROR-gamma (Homo sapiens), sequence (P51449 whole entry, looked up): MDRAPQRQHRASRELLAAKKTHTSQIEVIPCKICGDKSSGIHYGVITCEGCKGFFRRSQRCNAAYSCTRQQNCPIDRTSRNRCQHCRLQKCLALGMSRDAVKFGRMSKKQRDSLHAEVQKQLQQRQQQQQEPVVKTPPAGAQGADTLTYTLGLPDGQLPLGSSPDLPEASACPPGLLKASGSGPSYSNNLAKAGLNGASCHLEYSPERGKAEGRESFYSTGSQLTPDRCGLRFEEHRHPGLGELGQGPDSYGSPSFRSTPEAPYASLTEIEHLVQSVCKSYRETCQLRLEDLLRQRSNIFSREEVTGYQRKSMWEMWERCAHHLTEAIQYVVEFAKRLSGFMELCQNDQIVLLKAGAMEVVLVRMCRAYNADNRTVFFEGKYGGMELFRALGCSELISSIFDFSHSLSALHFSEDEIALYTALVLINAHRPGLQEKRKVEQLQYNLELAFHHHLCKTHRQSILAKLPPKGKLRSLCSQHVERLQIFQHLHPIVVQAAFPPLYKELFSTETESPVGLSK
Cytochrome P450 3A4 (Homo sapiens), sequence (P08684 whole entry, looked up): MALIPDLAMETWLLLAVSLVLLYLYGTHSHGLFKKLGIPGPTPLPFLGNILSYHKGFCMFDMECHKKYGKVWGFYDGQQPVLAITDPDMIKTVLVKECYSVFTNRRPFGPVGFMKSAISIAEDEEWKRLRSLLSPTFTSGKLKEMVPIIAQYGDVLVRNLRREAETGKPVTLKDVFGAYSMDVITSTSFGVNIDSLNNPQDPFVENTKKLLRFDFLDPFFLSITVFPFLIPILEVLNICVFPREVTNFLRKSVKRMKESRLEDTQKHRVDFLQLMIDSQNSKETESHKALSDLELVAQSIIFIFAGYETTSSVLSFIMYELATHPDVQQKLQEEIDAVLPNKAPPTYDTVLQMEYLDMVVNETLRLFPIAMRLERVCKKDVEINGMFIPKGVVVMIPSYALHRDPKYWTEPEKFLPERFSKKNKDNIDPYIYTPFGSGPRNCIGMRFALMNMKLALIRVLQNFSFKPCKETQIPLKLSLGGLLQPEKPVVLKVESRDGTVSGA
Vitamin D3 receptor (Homo sapiens), sequence (P11473 whole entry, looked up): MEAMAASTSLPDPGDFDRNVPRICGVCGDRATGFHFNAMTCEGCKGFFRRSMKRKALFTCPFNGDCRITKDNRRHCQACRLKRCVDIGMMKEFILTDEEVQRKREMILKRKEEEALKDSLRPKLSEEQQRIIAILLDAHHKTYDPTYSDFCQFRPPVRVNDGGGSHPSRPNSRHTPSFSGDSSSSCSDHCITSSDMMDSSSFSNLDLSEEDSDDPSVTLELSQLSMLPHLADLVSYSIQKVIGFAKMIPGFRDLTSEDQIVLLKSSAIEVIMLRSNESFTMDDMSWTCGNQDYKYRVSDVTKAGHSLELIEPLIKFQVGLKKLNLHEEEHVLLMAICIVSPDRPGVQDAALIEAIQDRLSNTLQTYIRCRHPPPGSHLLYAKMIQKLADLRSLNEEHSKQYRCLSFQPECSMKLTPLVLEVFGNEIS
Estrogen receptor (Homo sapiens), sequence (P03372 whole entry, looked up): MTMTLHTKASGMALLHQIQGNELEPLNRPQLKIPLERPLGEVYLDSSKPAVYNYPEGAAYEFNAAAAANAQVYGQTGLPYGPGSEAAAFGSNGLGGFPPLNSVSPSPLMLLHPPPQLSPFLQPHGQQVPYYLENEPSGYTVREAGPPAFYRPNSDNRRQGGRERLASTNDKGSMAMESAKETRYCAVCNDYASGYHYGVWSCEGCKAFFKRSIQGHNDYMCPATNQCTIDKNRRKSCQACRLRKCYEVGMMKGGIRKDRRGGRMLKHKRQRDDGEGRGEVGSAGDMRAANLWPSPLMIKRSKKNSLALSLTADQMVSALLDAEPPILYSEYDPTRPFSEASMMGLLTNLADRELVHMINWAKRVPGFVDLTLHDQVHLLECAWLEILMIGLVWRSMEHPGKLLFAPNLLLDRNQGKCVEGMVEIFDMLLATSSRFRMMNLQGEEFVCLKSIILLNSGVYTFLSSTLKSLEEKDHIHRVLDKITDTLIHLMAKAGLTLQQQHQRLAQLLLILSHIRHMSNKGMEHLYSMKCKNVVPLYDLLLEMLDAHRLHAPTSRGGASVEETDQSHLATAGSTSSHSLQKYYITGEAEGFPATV

Take `CC(C)CC(C)Nc1ccc(Nc2ccccc2)cc1` (configuration not stated): the Potency in assay [1] is 25.1 µM (active); in assay [2], 50.1 µM (active); in assay [3], 39.8 µM (active); in assay [4] it was 39.8 µM (active); in assay [5] it was 39.8 µM (active); in assay [6], 39.8 µM (active). Further, the Potency in [7] is 31.6 µM (active); in assay [8], 25.1 µM (active); in [9], 25.1 µM [inconclusive] (active); in [11], 37.6 µM (active). Further, the compound was classed as inactive in assay [10].
For `[CH3][Hg][Cl]`, the Potency result in assay [12] was “inactive”. Besides, the Potency in [13] was 39.8 µM (active); in [1], 3.98 µM (active); in [2] it was 3.98 µM (active); in assay [3] it was 7.94 µM (active); in [4] it was 5.01 µM (active); in assay [5], 1.58 µM (active). In addition, the Potency was 3.98 µM (active) in assay [6]; 2.51 µM (active) in assay [7]; 2 µM (active) in assay [8]; 39.8 µM [inconclusive] (active) in assay [9]; 21.1 µM (active) in [14]; 6.68 µM (active) in assay [11]. Also, the Potency in assay [15] is 39.8 µM (active).
Regarding `O=[N+]([O-])c1ccccc1Cl`, in assay [16], the Potency entry is “inactive”. Also, the max response in assay [15] was -0.622% and -10.4%.
For `ClC1=C(Cl)C2(Cl)C3C(Cl)C(Cl)CC3C1(Cl)C2(Cl)Cl` (configuration not stated), the Potency was 15.8 µM (active) in assay [12] and 37.6 µM (active) in assay [11]. The Potency entry in assay [2], in [6] and in assay [16] was “inactive” in each case. Further, the compound was classed as inactive in assay [10] and in [17]. In addition, the activation in assay [18] is 0.792%.
Turning to `Cc1ccc(O)cc1C`, the activation in assay [18] is -0.374%. Moreover, the max response in assay [15] is 6.02%.
Turning to `C#CCO`, the caspase-3 activation in assay [19] is 0.354%. Besides, the Potency entry in [12], in assay [13], in [20], in assay [1], in [2] and in assay [3] was “inactive” in each case. For the same compound, the Potency result in [4], in assay [5], in [6], in assay [7], in assay [8] and in [9] was “inactive” each time. The Potency entry in assay [11] and in [16] was “inactive” throughout. Also, the compound was called inactive in assay [10] and in assay [17]. The activation in assay [18] was 0.794%. In assay [15], the max response is -6.13%.
Turning to `OC(c1ccc(Cl)cc1)(c1ccc(Cl)cc1)C(Cl)(Cl)Cl`, the Potency result in assay [12], in assay [13], in assay [1], in assay [2], in assay [3] and in assay [4] was “inactive” each time. Besides, the Potency result in assay [5], in assay [6], in [7], in assay [8], in assay [9] and in assay [14] was “inactive” each time. Further, the call in assay [10] and in assay [17] was inactive. The max response in [15] is 0.684% and -14.8%.
For `[Cd+2].[Cl-].[Cl-]`, the caspase-3 activation in assay [19] was -2.46%. Also, the Potency result in assay [20] is “inactive”. For the same compound, the Potency in assay [5] is 50.1 µM (active); in assay [7], 39.8 µM (active); in assay [9], 44.7 µM [inconclusive] (active); in assay [11] it was 3.35 µM (active); in assay [16] it was 0.841 µM (active). In addition, the outcome in assay [17] was inactive. For the same compound, in assay [18], the activation was -8.9%.
`Clc1ccc(C(c2ccc(Cl)cc2)C(Cl)Cl)cc1`: the caspase-3 activation in assay [19] is 87.3% (active). Moreover, the Potency entry in assay [12], in assay [1], in assay [2], in assay [3], in assay [4] and in [5] was “inactive” each time. The Potency entry in assay [6], in [7], in assay [8] and in [16] was “inactive” each time. The Potency was 15.8 µM (active) in assay [20], 39.8 µM [inconclusive] (active) in assay [9], 59.6 µM (active) in [14] and 37.6 µM (active) in assay [11]. For the same compound, the outcome in assay [10] and in assay [17] was inactive. Moreover, in assay [18], the activation was 6.6%.
In the case of `C(=NC1CCCCC1)=NC1CCCCC1`, in assay [19], the caspase-3 activation is 91.9% (active). Besides, the Potency result in assay [12], in [13], in assay [9], in assay [14] and in assay [16] was “inactive” in each case. Further, the compound was classed as inactive in assay [10] and in assay [17]. In addition, the activation in [18] was 5%. Further, the Potency in [11] is 18.8 µM (active).
For the compound `FC(F)(F)c1ccc(Cl)cc1`, the caspase-3 activation in assay [19] is 1.12%. Besides, the Potency entry in assay [12], in [13], in assay [20], in assay [1], in [2] and in [3] was “inactive” each time. Also, the Potency result in assay [4], in assay [5], in assay [6], in [7], in [8] and in assay [9] was “inactive” each time. For the same compound, the Potency entry in [14], in [11] and in assay [16] was “inactive” in each case. For the same compound, the outcome in assay [10] and in [17] was inactive. For the same compound, in assay [18], the activation is -2.63% and 1.33%. The max response in assay [15] is -1.88% and 4.63%.
As to `Nc1ccccc1C(=O)OCCc1ccccc1`, the caspase-3 activation in assay [19] was -2.95%. In addition, the Potency entry in [13], in [20], in [1], in assay [2], in assay [3] and in assay [4] was “inactive” in each case. Further, the Potency entry in [5], in assay [6], in assay [7], in assay [8] and in assay [11] was “inactive” in each case. Also, the outcome in [17] was inactive. Also, in assay [18], the activation was -0.792%.
Take `O=[N+]([O-])c1cc(C(F)(F)F)cc([N+](=O)[O-])c1Cl`: in assay [19], the caspase-3 activation was 24.4%. Further, the Potency entry in assay [12], in assay [13], in assay [20], in assay [9], in assay [14] and in assay [11] was “inactive” in each case. Besides, in assay [16], the Potency entry was “inactive”. Besides, the Potency in assay [2] is 39.8 µM (active); in assay [3], 31.6 µM (active); in assay [5] it was 31.6 µM (active); in assay [6], 50.1 µM (active); in assay [7], 31.6 µM (active); in assay [8], 31.6 µM (active). Further, the outcome in assay [17] was inactive.
